# Values joined by “and” are separate entries in the source; they are usually repeats but may differ in a detail not shown here. Identical values can stand only once. Records with an inconclusive call do not appear. Active and inactive are the calls of the source. Unless noted, how the calls were made is not given here.
# Tests used:
# [1] = blockers of MitoPT in mitochondria (AID 1580); conditions: isolated mitochondria, permeability transition inhibition
# [2] = rescue of PC12 cells from polyQ htt toxicity – LDH release (AID 1610); conditions: PC12 mutant huntingtin toxicity, final LDH at 4 uM, stronger effect = lower value
# [3] = compounds altering circadian rhythm period length – cell-based, LOPAC library, luminescence reporter (AID 2774); conditions: circadian reporter cells, at 7 µM, actives lie on both sides;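 further: values are relative to mean of DMSO wells on each plate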
# [4] = chitosan synthesis blockers in C. neoformans – flow cytometry, Cibacron Brilliant Red staining (AID 1347148); conditions: Cryptococcus neoformans chitosan, stronger effect = lower value; at 10 µM unless noted;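 further: compound exposure lasted three days at 37 degrees C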
# [5] = liver-stage malaria parasite load reduction – cell-based, known kinase inhibitor set, luminescence, hepatoma host viability (AID 624392); conditions: Plasmodium liver stage in hepatoma cells, luciferase luminescence, concentration not given here; liver cell % of control: measured here: host liver cell viability; parasite % of control: stronger effect = lower value;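 further: infected cells incubated roughly two days before readout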
# [6] = compounds altering viability of human ES cells (AID 493140); conditions: human embryonic stem cell survival screen; stronger effect = higher value;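 further: cells exposed to compounds for four days before counting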
# [7] = growth inhibition, single agents and combos, UWB1.289, cell-based, BGB or cisplatin combos, synergistic combos for chromothripsis tumors (AID 1671456; in the data active means inhibition above about 80%;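 further: cells exposed to compound for four days; 0% = vehicle DMSO and 100% = killing by high DMSO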); conditions: UWB1.289 ovarian carcinoma cells, stronger effect = higher value
# [8] = growth inhibition, single agents and combos, LFS_MB_2R, cell-based, cisplatin combos, synergistic combos for chromothripsis tumors (AID 1671457; in the data active means inhibition above about 80%;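 further: cells exposed to compound for four days before readout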); conditions: LFS_MB_2R medulloblastoma cells, stronger effect = higher value
# [9] = UWB1.289_BRCA1 ovarian cancer growth, cell-based, BGB or cisplatin combinations (AID 1671459; in the data active means inhibition above about 80%); conditions: UWB1.289 BRCA1 ovarian carcinoma, drug combinations, stronger effect = higher value
# [10] = drug combination toxicity in non-malignant astrocytes – cell-based, BGB or cisplatin IC20 combos, cytotoxicity control for chromothriptic childhood tumor combination screen (AID 1671460; in the data active means inhibition above about 80%;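 further: cells exposed to compounds for 96 hours before viability readout; 0% = vehicle and 100% = killing control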); conditions: Human astrocytes, viability inhibition, drug combinations, at 0.5 µM, stronger effect = higher value
# [11] = target: ATP-dependent translocase ABCB1 (Homo sapiens) (UniProt P08183); assay: P-glycoprotein substrate transport blockade – cell-based (AID 377; in the data active means fluorescence slope change above about 50%); conditions: MDR1-expressing cells, fluorescent substrate accumulation slope; stronger effect = higher value; concentration not given here
# ATP-dependent translocase ABCB1 (Homo sapiens), sequence (P08183 whole entry, looked up): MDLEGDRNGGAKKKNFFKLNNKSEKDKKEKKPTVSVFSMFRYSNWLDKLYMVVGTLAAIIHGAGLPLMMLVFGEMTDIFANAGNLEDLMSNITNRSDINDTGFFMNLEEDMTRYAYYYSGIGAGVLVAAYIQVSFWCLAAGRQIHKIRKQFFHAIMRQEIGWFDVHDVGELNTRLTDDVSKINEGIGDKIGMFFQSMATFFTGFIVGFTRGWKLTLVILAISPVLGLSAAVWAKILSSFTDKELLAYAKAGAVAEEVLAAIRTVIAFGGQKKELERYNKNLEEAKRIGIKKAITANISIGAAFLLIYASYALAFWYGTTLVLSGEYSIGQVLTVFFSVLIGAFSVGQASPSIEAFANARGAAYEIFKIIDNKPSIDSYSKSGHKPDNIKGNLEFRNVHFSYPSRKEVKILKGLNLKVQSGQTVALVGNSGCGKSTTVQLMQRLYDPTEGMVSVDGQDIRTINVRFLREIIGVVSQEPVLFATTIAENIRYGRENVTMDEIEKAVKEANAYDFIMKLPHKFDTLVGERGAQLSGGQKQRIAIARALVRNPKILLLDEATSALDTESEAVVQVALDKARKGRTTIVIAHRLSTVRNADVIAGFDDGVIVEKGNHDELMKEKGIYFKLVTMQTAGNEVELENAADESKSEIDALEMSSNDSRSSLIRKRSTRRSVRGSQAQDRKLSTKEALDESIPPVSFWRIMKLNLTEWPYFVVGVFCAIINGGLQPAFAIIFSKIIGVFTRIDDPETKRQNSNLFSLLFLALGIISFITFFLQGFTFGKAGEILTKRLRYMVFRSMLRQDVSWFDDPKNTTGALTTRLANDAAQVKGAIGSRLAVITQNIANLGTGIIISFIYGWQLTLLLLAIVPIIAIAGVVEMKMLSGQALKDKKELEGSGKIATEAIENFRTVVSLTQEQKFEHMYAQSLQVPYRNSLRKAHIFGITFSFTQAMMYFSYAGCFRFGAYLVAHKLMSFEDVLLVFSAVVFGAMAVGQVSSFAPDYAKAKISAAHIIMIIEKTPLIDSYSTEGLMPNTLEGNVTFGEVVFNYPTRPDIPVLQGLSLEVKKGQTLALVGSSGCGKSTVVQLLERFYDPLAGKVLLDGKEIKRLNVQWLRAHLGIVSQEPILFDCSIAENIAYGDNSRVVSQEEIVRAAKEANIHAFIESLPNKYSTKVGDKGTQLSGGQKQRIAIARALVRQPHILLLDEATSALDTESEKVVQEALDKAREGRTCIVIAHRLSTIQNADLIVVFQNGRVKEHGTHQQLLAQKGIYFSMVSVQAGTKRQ
# [12] = measured here: inhibition with BGB combination, at 0.05 µM
# [13] = measured here: inhibition with cisplatin combination, at 0.05 µM
# [14] = measured here: combination with cisplatin, at 0.5 µM
# [15] = measured here: combination with cisplatin, at 5 µM
# [16] = BGB combination, concentration series, at 5 µM
# [17] = cisplatin combination, concentration series, at 5 µM
# [18] = measured here: combo with BGB IC20
# [19] = measured here: combo with cisplatin IC20
smiles,measurement,setting,value
CC[C@@H](C(=O)[C@@H](C)[C@@H](O)[C@H](C)[C@@H]1O[C@@H]([C@@H](CC)C(=O)O)CC[C@@H]1C)[C@H]1OC2(C=C[C@@H](O)[C@]3(CC[C@@](C)([C@H]4CC[C@](O)(CC)[C@H](C)O4)O3)O2)[C@H](C)C[C@@H]1C (some centres not stated),EC50,[1],100 nM (active)
CC(=O)OCC(=O)[C@@]1(O)[C@H](C)CC2C3CCC4=CC(=O)C=C[C@]4(C)[C@@]3(F)[C@@H](O)C[C@@]21C (some centres not stated),normalised LDH release,[2],0.545
CCOC(=O)C1=C(C)NC(=S)NC1c1cccc(O)c1 (configuration not stated),period change,[3],0.16 h (inactive)
O=C1NC(=O)C(c2ccccc2[N+](=O)[O-])=C1Nc1ccc(O)c(Cl)c1,period change,[3],0.15 h (inactive)
same,fold fluorescence,[4],5.23 [at 139 µM] (inactive)
CS(=O)c1ccc(-c2nc(-c3ccc(F)cc3)c(-c3ccncc3)[nH]2)cc1 (configuration not stated),liver cell % of control,[5],87.6% and 90.6% and 97.1%
same,parasite % of control,[5],20.8% (inactive) and 18.7% (inactive) and 25.5% (inactive)
O=C(O)C1CCCN(CCC=C(c2ccccc2)c2ccccc2)C1 (configuration not stated),period change,[3],0.005 h (inactive)
COc1cccc(-c2cc(=O)c3ccccc3o2)c1N,period change,[3],-0.07 h (inactive)
same,survival,[6],106 (inactive)
same,fold fluorescence,[4],6.5 [at 187.1 µM] (inactive)
O=c1cc(-c2cccc3c2Sc2ccccc2S3)oc(N2CCOCC2)c1,inhibition,[7]; at 0.5 µM,-9.95% (inactive)
same,inhibition,[7]; [12],-28.4%
same,inhibition,[7]; [13],-10.7%
same,inhibition,[8]; at 0.5 µM,-22.3% (inactive)
same,inhibition,[8]; [14],-27.3%
same,inhibition,[8]; [15],-42.7%
same,inhibition,[9]; [16],-14.2%
same,inhibition,[9]; at 0.5 µM,-17.9% (inactive)
same,inhibition,[9]; [17],-3.21%
same,inhibition,[10],-40.3% (inactive)
same,inhibition,[10]; [18],-56.7%
same,inhibition,[10]; [19],-32.4%
NC(=O)c1ccc2[nH]ccc2c1,liver cell % of control,[5],92.5% and 90.8% and 97.8%
same,parasite % of control,[5],221% (inactive) and 164% (inactive) and 74.7% (inactive)
CCCCC[C@H](O)/C=C/[C@H]1[C@H](O)CC(=O)[C@@H]1C/C=C\CCCC(=O)O,fluorescence slope change,[11],51% (active)
same,survival,[6],66.5 (inactive)
CCC(C)N(C)C(=O)c1cc2ccccc2c(-c2ccccc2Cl)n1 (configuration not stated),period change,[3],0.03 h (inactive)
O=c1[nH]c(-c2ccc(C(F)(F)F)cc2)nc2c1CSCC2,inhibition,[7]; at 0.5 µM,-2.17% (inactive)
same,inhibition,[7]; [12],-13.9%
same,inhibition,[7]; [13],-26.3%
same,inhibition,[8]; at 0.5 µM,-7.37% (inactive)
same,inhibition,[8]; [14],-7.07%
same,inhibition,[8]; [15],-6.53%
same,inhibition,[9]; [16],-5.61%
same,inhibition,[9]; at 0.5 µM,0.36% (inactive)
same,inhibition,[9]; [17],7.32%
same,inhibition,[10],-1.27% (inactive)
same,inhibition,[10]; [18],0.645%
same,inhibition,[10]; [19],-5.26%
CCOC(=O)C1=C(N)Oc2ccc(Br)cc2C1C(C#N)C(=O)OCC (configuration not stated),fold fluorescence,[4],6.68 [at 122.2 µM] (inactive)
CCc1c2c(nc3ccc(O)cc13)-c1cc3c(c(=O)n1C2)COC(=O)[C@]3(O)CC,inhibition,[7]; at 0.5 µM,74.5% (inactive)
same,inhibition,[7]; [12],31%
same,inhibition,[7]; [13],49.3%
same,inhibition,[8]; at 0.5 µM,13.2% (inactive)
same,inhibition,[8]; [14],48.9%
same,inhibition,[8]; [15],61.9%
same,inhibition,[9]; [16],102%
same,inhibition,[9]; at 0.5 µM,81.6% (active)
same,inhibition,[9]; [17],105%
same,inhibition,[10],90.1% (active)
same,inhibition,[10]; [18],94.5%
same,inhibition,[10]; [19],87%
O=C(O)c1ccc(-c2c[nH]c3ncc(-c4ccccc4)cc23)cc1C1CCCC1,liver cell % of control,[5],92%
same,parasite % of control,[5],0.113% (active)
O=C1Nc2ccc(I)cc2/C1=C/c1cc(Br)c(O)c(Br)c1,period change,[3],-0.055 h (inactive)
same,survival,[6],109 (inactive)
same,fold fluorescence,[4],4.68 [at 96 µM] (inactive)
Oc1cc(O)cc(/C=C/c2ccc(O)c(O)c2)c1,period change,[3],-0.07 h (inactive)
same,survival,[6],27.6 (inactive)
same,fold fluorescence,[4],4.54 [at 204.7 µM] (inactive)
O=C1c2ccccc2-c2n[nH]c3cccc1c23,period change,[3],1.23 h (active)
same,survival,[6],97.1 (inactive)
same,fold fluorescence,[4],20.5 [at 227 µM] (inactive)
Cc1ccc(NC(=O)c2cccc(N(C)C)c2)cc1NC(=O)c1ccc(O)cc1,survival,[6],103 (inactive)
same,fold fluorescence,[4],3.78 [at 128.4 µM] (inactive)
CCCC[C@@H](C=O)NC(=O)[C@H](CC(C)C)NC(=O)OCc1ccccc1,fold fluorescence,[4],5.15 [at 137.9 µM] (inactive)
